Experimental data reported in PubChem BioAssay.
Records with an inconclusive call do not appear. Activity calls are given as the source filed them. Rule as the data show it, unless noted: active = percent of DMSO control GFP below about 86%; inactive = the rest, inconclusive results apart.

What was measured:
[1] = rapamycin-like changes in RPL19A-GFP expression – cell-based, S. cerevisiae, multiplex flow cytometry, primary screen (AID 1862);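 also: lower values mimic rapamycin by blocking the RPL19A rise seen in DMSO cells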; details: S. cerevisiae RPL19A-GFP strain, flow cytometry fluorescence, 3 h; at 10 µM; stronger effect = lower value
[2] = TOR pathway GLN3 branch reporter MEP2-GFP changes – S. cerevisiae, multiplex flow cytometry, primary screen (AID 1867;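 active = GFP response, as percent of the DMSO control, above the screen-wide mean plus 3 SD, about 139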;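 also: median GFP channel fluorescence of barcode-gated MEP2-GFP cells measured by flow cytometry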); details: S. cerevisiae MEP2-GFP strain, 3 h, at 10 µM, stronger effect = higher value, 100% means same as DMSO wells
[3] = TOR pathway RTG branch CIT2 reporter changes – S. cerevisiae, GFP fusion, multiplex flow cytometry, primary screen (AID 1870;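 active = percent response above a set limit, the screen-wide mean plus 3 SD, cut at about 130% in these data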;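 also: barcoded CIT2-GFP strain pooled with four other GFP strains with rapamycin as positive control; median GFP fluorescence per well over plate mean of DMSO wells so 100% = DMSO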); details: S. cerevisiae CIT2-GFP expression, 3 h, at 10 µM, stronger effect = higher value
[4] = TOR pathway LAP4-GFP level changes – S. cerevisiae, multiplex flow cytometry, primary screen (AID 1873;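 active = GFP signal, as percent of the solvent control, above the screen mean plus 3 SD, about 149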); details: S. cerevisiae LAP4-GFP expression, 3 h, at 10 µM, stronger effect = higher value
[5] = yeast AGP1-GFP level changes, GLN3 branch – cell-based, multiplex flow cytometry, S. cerevisiae, primary screen (AID 1887;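 active = GFP signal above the screen-wide mean plus 3 SD, that is over about 124.5% of the solvent control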;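 also: AGP1-GFP fusion strain of S. cerevisiae within a five-strain barcoded multiplex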); details: 3 h, at 10 µM, stronger effect = higher value
[6] = reduced mouse 2C T cell binding to pMHC/ICAM-1 vesicles – MLPCN validation set, flow cytometry, LFA-1/ICAM-1 modulator project, pilot screen (AID 2523;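 active = response below a set limit, under 55% cells CD8-positive and vesicle-bound, and CD8 cells' 90th-percentile brightness under 279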;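 as to vesicle binding response: mean PE anti-B7-1 fluorescence of CD8+ cells relative to row control; 100% = QL9-loaded vesicles with DMSO vehicle in the same plate row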); details: 2C mouse CD8+ T cells, at 7 µM, stronger effect = lower value; double positive events: measured here: CD8+/vesicle+ event percentage
[7] = biological target: Integrin beta-1 (Homo sapiens) + Integrin alpha-4 (Homo sapiens) (UniProt P13612+P05556); assay: alpha4beta1 integrin LIBS antibody binding reduction – U937 cells, HUTS-21 mAb, flow cytometry, validation set, VLA-4 allosteric modulator project, pilot screen (AID 2674;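 active = inhibition above 50%, about 3 SD of the validation set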;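 also: antibody binding induced by the VLA-4 ligand LDV present at three times its Kd; 0% = LDV ligand with antibody and no compound and 100% = antibody without LDV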); details: HUTS-21 LIBS mAb binding, at 6.7 µM, stronger effect = higher value, binding induced by LDV ligand
[8] = calorie-restriction mimetic ROS inhibitors, yeast – validation compound set, pilot screen (AID 2706;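 active = superoxide response below 65% of plate, a cut near 3 SD across the whole screen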;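 also: yeast exposed to compound for one week at 30 degrees C before staining; 100% = mean of all compound wells on the same plate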); details: S. cerevisiae aging, superoxide DHE fluorescence; at 10 µM; stronger effect = lower value
[9] = biological target: Beta-adrenergic receptor kinase 1 (Homo sapiens) (UniProt P25098); assay: GRK2 binders displacing RNA aptamer, biochemical, validation, human GRK2, bead flow cytometry (AID 488806;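 active = aptamer binding inhibition above 30%, about 3 SD of noise from non-fluorescent compounds; inactive = inhibition at or below 30%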); details: bead-bound GRK2, FAM-aptamer displacement, at 10 µM, stronger effect = higher value
[10] = biological target: Beta-2 adrenergic receptor (Homo sapiens) (UniProt P07550); assay: agonist-induced loss of surface beta2AR – cell-based, FAP fluorogen, flow cytometry, validation set, pilot screen (AID 504459;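 active = percent response above 42, roughly 3 SD of non-fluorescent test compounds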;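 also: agonist-driven loss of surface beta2AR via internalization measured by FAP dye flow cytometry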); details: Am2.2-beta2AR cells, at 10 µM, stronger effect = higher value
[11] = biological target: AP-2 complex subunit beta (Homo sapiens) (UniProt P63010); assay: beta-arrestin/AP2 interaction blockers – biochemical, validation set, GST-AP2 beads, flow cytometry, pilot screen (AID 504541;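 active = inhibition above 54%, about 3 SD of non-fluorescent compounds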;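 also: AP2 carries R879A mutation and is captured from E. coli lysate; bead-bound FITC arrestin peptide fluorescence measuring arrestin peptide binding to AP2; 0% = DMSO wells and 100% = excess unlabeled arrestin peptide control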); details: FITC arrestin peptide, at 10 µM, stronger effect = higher value, AP2 beta2 appendage fragment, R879A mutant
[12] = cytosolic pH regulators acting via V-ATPase – S. cerevisiae, pHLuorin, HTS validation (AID 504600; in the data active = response above about 15%;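 also: plate controls were DMSO for no effect and reference compound for full effect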); details: V-ATPase proton transport, at 10 µM, stronger effect = higher value
[13] = tested on: anti-desmoglein-3 scFv antibody binding to human DSG3; assay: blockers of pathogenic pemphigus antibody–desmoglein-3 binding – biochemical, validation compound set, bead-based, flow cytometry, pilot screen (AID 588368;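 active = binding below the plate cutoff, the plate median minus 3 SD, with a reading above zero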;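 also: signal is the median channel fluorescence of bead-bound GFP antibody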); details: Protein G beads, DSG3-Fc, scFv-GFP binding, at 10 µM, stronger effect = lower value
[14] = Nile Red efflux blockade in pump-expressing yeast – validation compound set, multiplex, phenotypic, pilot screen (AID 588506;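 active = efflux inhibition above 0.42, the validation set average plus 4 SD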;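 also: Nile Red retained in cells so higher fluorescence means more efflux inhibition; 0 = negative control wells and 1 = enniatin B 25 µM full block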); details: S. cerevisiae pump-expressing triplex, Nile Red efflux flow cytometry; at 10 µM; stronger effect = higher value; the pumps come from Candida albicans
[15] = biological target: ATP-binding cassette sub-family B member 6 (Homo sapiens) (UniProt Q9NP58); assay: blockers of ABCB6-driven porphyrin uptake – K562-ABCB6 cells, flow cytometry, validation set, pilot screen (AID 588550;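 active = inhibition above the screen-wide mean plus 3 SD, about 51%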;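 also: 0% = DMSO wells and 100% = benzethonium chloride 70 µM positive control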); details: K562-ABCB6 porphyrin accumulation, 1 h, at 10 µM, stronger effect = higher value
[16] = AML differentiation inducers, ER-HoxA9 marrow cells – cell-based, GFP/MAC1 double positive, flow cytometry, validation set, primary screen (AID 588685;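 active = differentiation response of at least 50%, scaled between solvent and reference control, from cells with both markers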;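 also: compound exposure lasts four days before antibody staining and flow analysis; 0% = DMSO wells and 100% = 5 µM fulvestrant positive control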); details: stronger effect = higher value, normalized: vehicle 0, fulvestrant 100

Sequence of ATP-binding cassette sub-family B member 6 (Homo sapiens) (Q9NP58 whole entry, looked up): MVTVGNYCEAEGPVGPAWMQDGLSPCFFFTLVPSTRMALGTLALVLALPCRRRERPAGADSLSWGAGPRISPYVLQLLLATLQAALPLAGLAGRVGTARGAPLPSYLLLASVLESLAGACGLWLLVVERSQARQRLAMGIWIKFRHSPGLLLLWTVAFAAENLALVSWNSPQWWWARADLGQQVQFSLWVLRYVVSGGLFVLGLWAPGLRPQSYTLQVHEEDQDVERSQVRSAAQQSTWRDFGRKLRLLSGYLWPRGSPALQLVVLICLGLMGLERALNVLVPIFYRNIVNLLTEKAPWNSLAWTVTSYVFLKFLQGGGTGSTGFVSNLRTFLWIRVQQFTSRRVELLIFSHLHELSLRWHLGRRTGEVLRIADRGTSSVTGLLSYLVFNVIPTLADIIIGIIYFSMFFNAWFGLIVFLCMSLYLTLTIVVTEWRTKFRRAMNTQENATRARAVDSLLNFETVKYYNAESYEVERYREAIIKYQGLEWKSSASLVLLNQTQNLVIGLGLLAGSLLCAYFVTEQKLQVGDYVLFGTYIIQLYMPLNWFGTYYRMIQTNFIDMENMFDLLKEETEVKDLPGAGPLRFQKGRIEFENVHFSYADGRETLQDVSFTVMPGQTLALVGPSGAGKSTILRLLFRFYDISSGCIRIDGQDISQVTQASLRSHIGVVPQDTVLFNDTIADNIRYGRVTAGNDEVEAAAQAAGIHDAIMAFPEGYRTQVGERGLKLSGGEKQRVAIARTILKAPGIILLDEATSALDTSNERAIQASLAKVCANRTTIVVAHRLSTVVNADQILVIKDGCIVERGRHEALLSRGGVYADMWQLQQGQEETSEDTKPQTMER
Sequence of Integrin beta-1 (Homo sapiens) + Integrin alpha-4 (Homo sapiens) (P05556 whole entry, looked up): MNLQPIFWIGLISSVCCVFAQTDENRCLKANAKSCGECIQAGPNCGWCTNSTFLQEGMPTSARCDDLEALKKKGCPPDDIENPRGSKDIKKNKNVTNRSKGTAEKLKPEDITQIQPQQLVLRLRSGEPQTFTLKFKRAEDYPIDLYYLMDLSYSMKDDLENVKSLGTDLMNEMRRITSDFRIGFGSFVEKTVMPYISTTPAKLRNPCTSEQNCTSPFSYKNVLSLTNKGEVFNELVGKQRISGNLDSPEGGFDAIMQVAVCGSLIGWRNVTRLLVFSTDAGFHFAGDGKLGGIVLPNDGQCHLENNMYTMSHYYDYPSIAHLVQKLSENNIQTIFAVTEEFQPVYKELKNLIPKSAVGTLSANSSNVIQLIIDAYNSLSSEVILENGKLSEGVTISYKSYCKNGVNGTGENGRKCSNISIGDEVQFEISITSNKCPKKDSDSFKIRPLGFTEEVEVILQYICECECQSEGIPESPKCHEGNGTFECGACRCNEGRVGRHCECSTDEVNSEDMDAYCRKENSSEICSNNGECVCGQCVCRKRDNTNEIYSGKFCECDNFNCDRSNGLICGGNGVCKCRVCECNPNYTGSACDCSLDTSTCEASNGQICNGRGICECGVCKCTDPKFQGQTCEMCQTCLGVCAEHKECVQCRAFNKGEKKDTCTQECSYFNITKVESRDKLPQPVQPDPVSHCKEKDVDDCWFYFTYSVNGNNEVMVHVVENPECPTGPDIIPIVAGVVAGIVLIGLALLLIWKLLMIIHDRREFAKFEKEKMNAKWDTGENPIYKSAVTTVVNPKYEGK
Sequence of Integrin beta-1 (Homo sapiens) + Integrin alpha-4 (Homo sapiens) (P13612 whole entry, looked up): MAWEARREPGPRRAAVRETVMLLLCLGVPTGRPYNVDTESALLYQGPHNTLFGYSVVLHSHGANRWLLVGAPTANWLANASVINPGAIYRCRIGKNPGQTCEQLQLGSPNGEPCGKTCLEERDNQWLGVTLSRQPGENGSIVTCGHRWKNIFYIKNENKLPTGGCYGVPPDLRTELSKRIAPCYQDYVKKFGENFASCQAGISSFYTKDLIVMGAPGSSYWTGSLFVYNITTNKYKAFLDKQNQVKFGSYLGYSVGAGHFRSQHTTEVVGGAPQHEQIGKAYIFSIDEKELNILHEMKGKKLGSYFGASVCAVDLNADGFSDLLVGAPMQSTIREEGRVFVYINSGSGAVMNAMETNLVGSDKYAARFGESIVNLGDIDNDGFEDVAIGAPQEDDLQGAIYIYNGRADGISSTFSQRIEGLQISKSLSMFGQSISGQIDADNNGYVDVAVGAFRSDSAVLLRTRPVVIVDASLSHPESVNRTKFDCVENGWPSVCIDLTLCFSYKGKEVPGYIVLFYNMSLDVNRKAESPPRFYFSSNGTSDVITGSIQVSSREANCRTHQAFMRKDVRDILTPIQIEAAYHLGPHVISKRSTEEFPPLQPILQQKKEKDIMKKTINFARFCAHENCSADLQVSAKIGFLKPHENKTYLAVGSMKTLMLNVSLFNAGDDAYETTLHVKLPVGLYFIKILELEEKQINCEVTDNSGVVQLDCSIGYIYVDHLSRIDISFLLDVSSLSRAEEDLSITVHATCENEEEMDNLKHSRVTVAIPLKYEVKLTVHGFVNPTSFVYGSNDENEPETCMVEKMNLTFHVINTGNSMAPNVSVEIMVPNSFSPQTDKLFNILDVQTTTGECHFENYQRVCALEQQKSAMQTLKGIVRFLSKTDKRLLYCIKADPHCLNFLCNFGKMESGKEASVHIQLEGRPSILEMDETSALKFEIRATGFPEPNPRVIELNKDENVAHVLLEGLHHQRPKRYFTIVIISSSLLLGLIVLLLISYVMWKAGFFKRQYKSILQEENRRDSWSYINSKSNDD
Sequence of Beta-2 adrenergic receptor (Homo sapiens) (P07550 whole entry, looked up): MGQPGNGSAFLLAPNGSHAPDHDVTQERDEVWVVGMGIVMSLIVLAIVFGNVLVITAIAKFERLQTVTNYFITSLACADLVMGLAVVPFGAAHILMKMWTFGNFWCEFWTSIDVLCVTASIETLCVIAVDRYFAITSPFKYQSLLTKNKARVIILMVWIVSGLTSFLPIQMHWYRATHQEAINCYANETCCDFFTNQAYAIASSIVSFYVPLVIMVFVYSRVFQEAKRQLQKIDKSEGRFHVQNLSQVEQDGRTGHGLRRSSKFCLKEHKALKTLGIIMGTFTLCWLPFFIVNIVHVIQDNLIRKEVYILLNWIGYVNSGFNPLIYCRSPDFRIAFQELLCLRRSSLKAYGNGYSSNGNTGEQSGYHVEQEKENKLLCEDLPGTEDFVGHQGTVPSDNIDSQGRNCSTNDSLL
Sequence of Beta-adrenergic receptor kinase 1 (Homo sapiens) (P25098 whole entry, looked up): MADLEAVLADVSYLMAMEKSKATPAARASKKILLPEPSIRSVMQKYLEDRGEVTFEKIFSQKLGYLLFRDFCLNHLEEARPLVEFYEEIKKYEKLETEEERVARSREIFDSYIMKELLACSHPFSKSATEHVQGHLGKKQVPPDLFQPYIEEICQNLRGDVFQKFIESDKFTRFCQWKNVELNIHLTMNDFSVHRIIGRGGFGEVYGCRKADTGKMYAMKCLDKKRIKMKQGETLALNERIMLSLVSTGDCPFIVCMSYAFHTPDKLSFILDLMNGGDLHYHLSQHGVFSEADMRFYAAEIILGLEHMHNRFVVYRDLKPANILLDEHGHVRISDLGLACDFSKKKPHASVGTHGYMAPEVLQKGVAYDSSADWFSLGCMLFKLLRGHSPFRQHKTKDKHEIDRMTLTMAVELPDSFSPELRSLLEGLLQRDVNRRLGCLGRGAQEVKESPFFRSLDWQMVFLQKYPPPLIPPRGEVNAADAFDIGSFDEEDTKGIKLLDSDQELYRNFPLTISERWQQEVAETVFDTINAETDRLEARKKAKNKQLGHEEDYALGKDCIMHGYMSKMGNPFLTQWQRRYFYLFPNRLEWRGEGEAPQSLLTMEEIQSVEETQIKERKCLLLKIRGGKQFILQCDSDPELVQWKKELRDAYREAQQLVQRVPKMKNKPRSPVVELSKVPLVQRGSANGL
Sequence of AP-2 complex subunit beta (Homo sapiens) (P63010 whole entry, looked up, the tested form may be a part, one chain of several): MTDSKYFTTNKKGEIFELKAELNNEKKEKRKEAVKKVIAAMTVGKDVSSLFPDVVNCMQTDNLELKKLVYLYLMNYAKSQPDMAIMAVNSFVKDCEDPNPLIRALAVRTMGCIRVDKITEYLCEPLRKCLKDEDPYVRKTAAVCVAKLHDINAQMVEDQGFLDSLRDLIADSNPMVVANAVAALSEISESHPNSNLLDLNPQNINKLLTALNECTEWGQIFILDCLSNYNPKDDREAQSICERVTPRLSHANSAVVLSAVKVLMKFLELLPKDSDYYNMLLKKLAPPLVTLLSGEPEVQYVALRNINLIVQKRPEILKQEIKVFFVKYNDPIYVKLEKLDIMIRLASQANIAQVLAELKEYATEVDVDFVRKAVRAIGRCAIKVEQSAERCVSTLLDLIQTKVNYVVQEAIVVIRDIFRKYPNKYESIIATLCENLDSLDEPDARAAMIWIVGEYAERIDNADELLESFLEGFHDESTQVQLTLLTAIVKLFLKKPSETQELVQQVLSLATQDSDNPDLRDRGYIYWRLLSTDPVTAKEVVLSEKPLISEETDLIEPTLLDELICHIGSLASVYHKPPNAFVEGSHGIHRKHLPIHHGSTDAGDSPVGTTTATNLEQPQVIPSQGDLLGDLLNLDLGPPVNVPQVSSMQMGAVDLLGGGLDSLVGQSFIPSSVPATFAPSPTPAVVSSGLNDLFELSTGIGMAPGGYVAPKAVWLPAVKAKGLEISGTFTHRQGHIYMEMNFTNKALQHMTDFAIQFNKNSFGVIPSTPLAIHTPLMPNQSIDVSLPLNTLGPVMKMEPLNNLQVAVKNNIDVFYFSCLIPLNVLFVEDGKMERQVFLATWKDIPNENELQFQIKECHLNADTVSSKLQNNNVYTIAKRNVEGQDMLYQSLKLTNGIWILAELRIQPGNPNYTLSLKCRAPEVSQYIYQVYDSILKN

CCOC(=O)C1(Cc2cccc(Cl)c2)CCCN(C2CCN(C(C)=O)CC2)C1 (stereo not drawn)
60.5%: double positive events [6]
inactive: percent of DMSO control GFP [1] 101% | GFP response vs DMSO [2] 101% | percent response of DMSO control [3] 102% | GFP response vs DMSO [4] 101% | GFP response, % of DMSO [5] 100% | vesicle binding response [6] 42.6% | inhibition [7] -7.72% | superoxide response (% of plate) [8] 106% | aptamer binding inhibition [9] -3% | response [10] -8.31% | inhibition [11] 34.6% | response [12] -5.5% | binding (% of control) [13] 177% | efflux inhibition (fraction of control) [14] -0.1 | inhibition [15] 13% | differentiation response [16] -0.73%

NCc1ccccc1COc1ccccc1
inactive: percent of DMSO control GFP [1] 105% | GFP response vs DMSO [2] 109% | percent response of DMSO control [3] 102% | GFP response vs DMSO [4] 117% | GFP response, % of DMSO [5] 111% | vesicle binding response [6] 179% | inhibition [7] 2.3% | superoxide response (% of plate) [8] 96.7% | aptamer binding inhibition [9] 0% | response [10] 4.62% | response [12] -3.28% | binding (% of control) [13] 98% | efflux inhibition (fraction of control) [14] 0.05 | inhibition [15] 6% | differentiation response [16] -15.2%
62.7%: double positive events [6]
active: inhibition [11] 57%

CSc1cccc(NC(=O)/C=C/c2ccccc2)c1
62.5%: double positive events [6]
inactive: percent of DMSO control GFP [1] 91.3% | GFP response vs DMSO [2] 90.5% | percent response of DMSO control [3] 88.6% | GFP response vs DMSO [4] 83.1% | GFP response, % of DMSO [5] 80.5% | vesicle binding response [6] 219% | inhibition [7] 15.2% | superoxide response (% of plate) [8] 114% | aptamer binding inhibition [9] 1% | response [10] 1.66% | inhibition [11] 7.39% | response [12] 1.17% | binding (% of control) [13] 104% | efflux inhibition (fraction of control) [14] -0.38 | inhibition [15] 10% | differentiation response [16] 9.01%

Cc1nnc(SCC2=C(C(=O)O)N3C(=O)[C@@H](NC(=O)Cn4cnnn4)[C@H]3SC2)s1
inactive: percent of DMSO control GFP [1] 100% | GFP response vs DMSO [2] 104% | percent response of DMSO control [3] 100% | GFP response vs DMSO [4] 114% | GFP response, % of DMSO [5] 112% | vesicle binding response [6] 282% | inhibition [7] 15.9% | superoxide response (% of plate) [8] 98.1% | aptamer binding inhibition [9] -1% | response [10] -26.4% | inhibition [11] 6.15% | response [12] -5.74% | binding (% of control) [13] 93.4% | efflux inhibition (fraction of control) [14] -0.13 | inhibition [15] 1% | differentiation response [16] -7.94%
61.6%: double positive events [6]

Cc1ccc(S(=O)(=O)NC(C(=O)Oc2cc3oc(=O)cc(C)c3cc2Cl)C(C)C)cc1 (stereo not drawn)
62.7%: double positive events [6]
inactive: percent of DMSO control GFP [1] 102% | GFP response vs DMSO [2] 102% | percent response of DMSO control [3] 97.7% | GFP response vs DMSO [4] 103% | GFP response, % of DMSO [5] 111% | vesicle binding response [6] 264% | inhibition [7] 3.99% | superoxide response (% of plate) [8] 98.7% | aptamer binding inhibition [9] 3% | response [10] -20.1% | inhibition [11] -3.53% | response [12] 1.33% | binding (% of control) [13] 98.7% | efflux inhibition (fraction of control) [14] 0.21 | inhibition [15] 7% | differentiation response [16] -0.06%

C[C@H](CCC(=O)O)[C@H]1CC[C@H]2[C@@H]3C(=O)C[C@@H]4CC(=O)CC[C@]4(C)[C@H]3CC(=O)[C@]12C
57.7%: double positive events [6]
inactive: percent of DMSO control GFP [1] 99.3% | GFP response vs DMSO [2] 105% | percent response of DMSO control [3] 101% | GFP response vs DMSO [4] 120% | GFP response, % of DMSO [5] 119% | vesicle binding response [6] 220% | inhibition [7] 22.7% | superoxide response (% of plate) [8] 95.4% | aptamer binding inhibition [9] 4% | response [10] -23.4% | inhibition [11] 10.1% | response [12] -2.4% | binding (% of control) [13] 109% | efflux inhibition (fraction of control) [14] -0.09 | inhibition [15] 0% | differentiation response [16] -11.9%

CN(C)c1ccc(CNCCC(Cc2ccccc2)c2ccco2)cc1 (stereo not drawn)
58.2%: double positive events [6]
inactive: percent of DMSO control GFP [1] 101% | GFP response vs DMSO [2] 93.5% | percent response of DMSO control [3] 108% | GFP response vs DMSO [4] 89.4% | GFP response, % of DMSO [5] 101% | vesicle binding response [6] 31.1% | inhibition [7] 1.12% | superoxide response (% of plate) [8] 92.3% | aptamer binding inhibition [9] -4% | response [10] 9.55% | inhibition [11] -16.6% | response [12] 2.43% | binding (% of control) [13] 105% | efflux inhibition (fraction of control) [14] 0.17 | inhibition [15] 4% | differentiation response [16] -5.68%

OCCN(Cc1nc(-c2ccc3c(c2)OCO3)no1)Cc1cccs1
inactive: percent of DMSO control GFP [1] 97.6% | GFP response vs DMSO [2] 102% | percent response of DMSO control [3] 91.3% | GFP response vs DMSO [4] 109% | GFP response, % of DMSO [5] 89.4% | vesicle binding response [6] 118% | inhibition [7] 9.63% | superoxide response (% of plate) [8] 88.2% | aptamer binding inhibition [9] 1% | response [10] 23.6% | inhibition [11] -7.29% | response [12] -1.85% | binding (% of control) [13] 109% | efflux inhibition (fraction of control) [14] -0.28 | inhibition [15] 6% | differentiation response [16] 15.9%
65.7%: double positive events [6]

CCOC(=O)C1C(=O)OC(C)(C)C1C(C)C(=O)c1ccc(C)cc1 (stereo not drawn)
inactive: percent of DMSO control GFP [1] 100% | GFP response vs DMSO [2] 103% | percent response of DMSO control [3] 93.1% | GFP response vs DMSO [4] 110% | GFP response, % of DMSO [5] 116% | vesicle binding response [6] 218% | inhibition [7] -6.23% | superoxide response (% of plate) [8] 118% | aptamer binding inhibition [9] 3% | response [10] -17.2% | inhibition [11] -19% | response [12] -5.62% | binding (% of control) [13] 102% | efflux inhibition (fraction of control) [14] -0.09 | inhibition [15] 5% | differentiation response [16] 13.7%
61.9%: double positive events [6]
